{
  "source": "PubChem BioAssay AID1794844",
  "about": "(National Center for Advancing Translational Sciences (NCATS), 2023)",
  "note": "Hit rate of the full screen: of about 2,800 compounds, fewer than 10 were called active. About 7% were inconclusive and are not listed. Calls come from the whole dose curve; as a rule, active = well fitted inhibition curve with a large enough effect; inconclusive = small, poorly fitted or top-dose-only effect; inactive = no such curve, though single readings can be large or run the other way. Only a sample is shown. Potency is the fitted concentration of half-maximal effect.",
  "data": [
    {"biological_target": "Metallo-beta-lactamase type 2 (Klebsiella pneumoniae) (UniProt C7C422)", "sequence (C7C422 whole entry, looked up)": "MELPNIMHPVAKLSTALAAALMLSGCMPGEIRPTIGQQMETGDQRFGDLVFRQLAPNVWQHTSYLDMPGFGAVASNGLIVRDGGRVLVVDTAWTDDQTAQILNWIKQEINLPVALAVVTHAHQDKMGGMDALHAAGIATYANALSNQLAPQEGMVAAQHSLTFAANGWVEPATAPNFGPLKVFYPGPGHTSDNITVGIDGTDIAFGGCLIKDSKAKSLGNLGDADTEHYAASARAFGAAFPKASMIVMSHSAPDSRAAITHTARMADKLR", "assay": "qHTS to identify inhibitors of the New Delhi Metallo-beta-lactamase (NDM): Nitrocefin screen against the machine-based learning selections; for activity, negative = inhibition: % of control where 0% means no effect.", "details": "NDM-1 enzyme, nitrocefin hydrolysis, absorbance 485 nm; series mostly up to 38.4 µM; activity, negative = inhibition: at the top concentration", "from_the_text": "Assay Submitter (PI): James Inglese Ph.D., Patricia Dranchak Ph.D., Mahesh Aitha Ph.D. Assay Development and Screening Technology Laboratory (ADST) National Center for Advancing Translational Sciences (NCATS), Rockville, MD National Institute of Health (NIH), Bethesda, Maryland The metallo-beta-lactamases (MBL) are a main antibiotic resistance mechanism evolved by bacteria. There is an urgent clinical need for MBL inhibitors to mitigate this growing threat. To support a machine-based learning study, qHTS has been used to experimentally test inhibitors identified by prediction tools.\nPROTOCOL TABLE (as described by Inglese et al., 2007) SEQUENCE No. (e.g., 1, 2, 3, etc.); […] (e.g., enzyme, Incubation, Reagent, etc.); VALUE; DESCRIPTION Primary Screen 1; NDM-1; 4 uL of 3 nM enzyme [2 nM final] in 50 mM HEPES (pH 7.0), 1 uM […], 0.01% Tween20; Use BioRaptr to dispense into two sets of Aurora black, clear bottom high base 1536-well plates 2; Compounds; 23 nL; Use Pin Tool (Wako) to transfer DMSO control and library compounds in DMSO 3; Incubate; >30 min 4a; Reagent; 2 uL of 50 uM nitrocefin [16.7 uM final] to one set of assay plates 4b; Reagent; 2 uL of 150 uM meropenem [50 uM final] to second set of assay plates 5a; Incubate; 15 min 5b; Incubate; 30 min 6a; Detector; Absorbance at 485 nm (bandwidth = 5 nm, 25 flashes/well) on Tecan Infinity 6b; Detector; Absorbance at 300 nm (bandwidth = 5 nm, 25 flashes/well) on Tecan Infinity NOTES (numbers refer to sequence above) 1; Column 1 of each plate received assay buffer without enzyme and columns 2-48 received enzyme for a final assay concentration of 2 nM. 2; Control plate contained DMSO in columns 1, 2, 3, and 4. 3; Compound interaction with enzyme. 4; Nitrocefin and meropenem substrates were prepared in the same assay buffer as step 1 for a final assay concentration of 16.7 uM and 50 uM, respectively, and added to all wells across respective sets of assay plates. 5; Default reader settings were applied for absorbance read at 485 nm (nitrocefin) or 300 nm (meropenem), bandwidth = 5 nm, 25 flashes/well. References: Inglese J, Shamu CE, Guy RK. 2007. Reporting data from high-throughput screening of small-molecule libraries. Nat Chem Biol. doi:10.1038/nchembio0807-438 Yasgar A, Shinn P, Jadhav A, Auld D, Michael S, Zheng W, Austin CP, Inglese J, Simeonov A. 2008. Compound Management for Quantitative High-Throughput Screening. J Lab Autom 13:79 - 89. doi:10.1016/j.jala.2007.12.004", "values": [
      {"smiles": "CCOCCn1nc(C)cc1C(=O)N1C[C@@H](C)[C@](O)(C2CC2)C1", "activity, negative = inhibition": "-0.533% (inactive)"},
      {"smiles": "Cc1cnc(C(=O)N2CCCC(c3nc(-c4cccnc4)no3)CCNC(=O)CC2)cn1", "note": "(stereo not drawn)", "activity, negative = inhibition": "-3.61% (inactive)"},
      {"smiles": "Cn1cc(C(NC(=O)c2ccc3c(c2)ncn3CCO)C2CC(O)C2)cn1", "note": "(stereo not drawn)", "activity, negative = inhibition": "-11.3% (inactive)"},
      {"smiles": "O=C(O)CN1CCC[C@]2(C(=O)O)CN(Cc3cccc(O)c3)CC[C@@H]12", "Potency": "3.35 µM (active)"},
      {"smiles": "NC(=O)C1CCCN(CCNc2cc(-c3ccccc3)nc3ccnn23)C1", "note": "(stereo not drawn)", "activity, negative = inhibition": "2.07% (inactive)"},
      {"smiles": "C[C@@H](c1ccccc1)N1C(=O)[C@@H]2CN(C(=O)c3ccco3)CCN2C1=O", "activity, negative = inhibition": "-7.93% [at 57.5 µM] (inactive)"},
      {"smiles": "O=S(=O)(c1ccc(F)cc1)N1CCCC(Cc2noc(-c3cnccn3)n2)C1", "note": "(stereo not drawn)", "activity, negative = inhibition": "-2.02% (inactive)"},
      {"smiles": "COc1ccc(OC)c(CN2CCC3(CC2)Nc2ccccc2NC3=O)c1", "activity, negative = inhibition": "-1.47% (inactive)"},
      {"smiles": "C[S+](=O)([O-])Nc1cccc(-c2cc(-c3cccnc3)c3cncn3c2)c1", "activity, negative = inhibition": "-17.6% [at 57.5 µM] (inactive)"},
      {"smiles": "O=C1Nc2cc(Cl)ccc2C(=O)N2CCN(C(=O)c3ccccc3)C[C@H]12", "activity, negative = inhibition": "-14.3% [at 57.5 µM] (inactive)"},
      {"smiles": "O=C(CCCc1ccccc1)N[C@@H]1CN(c2ccncn2)C[C@H]1CO", "activity, negative = inhibition": "-4.2% (inactive)"},
      {"smiles": "Cn1c(CO[C@H]2CN(C(=O)c3cccnc3)C[C@H]2F)nc2ccccc21", "activity, negative = inhibition": "0.8% [at 57.5 µM] (inactive)"},
      {"smiles": "CC1(C)CN(C(=O)c2ccccc2Oc2ccccc2)CC1(C)O", "note": "(stereo not drawn)", "activity, negative = inhibition": "1.27% (inactive)"},
      {"smiles": "O=C(NC1CC(=O)N(CCc2cccc(Cl)c2)C1)c1ccsc1", "note": "(stereo not drawn)", "activity, negative = inhibition": "1.1% (inactive)"},
      {"smiles": "Cc1ccc(O)c(CN2CC[C@@H](c3ccc(F)cc3)[C@H](O)C2)c1", "activity, negative = inhibition": "-5.08% (inactive)"},
      {"smiles": "CN(C)Cc1cn(C[C@H]2C[C@@H](NC(=O)c3nc4ccccc4s3)[C@H](O)[C@@H]2O)nn1", "activity, negative = inhibition": "-6.95% (inactive)"},
      {"smiles": "Cc1cccc(N(CC(=O)N[C@H]2CC[C@H]2NC2CCCC2)S(C)(=O)=O)c1", "activity, negative = inhibition": "-5.09% (inactive)"},
      {"smiles": "COC(=O)[C@H](NC(=O)[C@@H]1C[C@@H](NC(=O)c2ccncc2)CCN1S(=O)(=O)c1ccc(OC)cc1)C(C)C", "activity, negative = inhibition": "-3.06% (inactive)"},
      {"smiles": "COc1ccc(-c2cnc3[nH]cc(CC(=O)Nc4ccncc4)c3c2)cc1", "activity, negative = inhibition": "42.4% [at 57.5 µM] (inactive)"},
      {"smiles": "COc1cc(=O)n2c(c1C(=O)NC1CCCCCC1)CCCC2", "activity, negative = inhibition": "0.186% (inactive)"},
      {"smiles": "O=C(Cc1c[nH]c2ncc(-c3ccccc3F)cc12)NCc1cccnc1", "activity, negative = inhibition": "1.05% [at 57.5 µM] (inactive)"},
      {"smiles": "CS(=O)(=O)N[C@H]1C[C@H]2C(=O)Nc3ccc(-c4ccc5c(c4)OCO5)cc3C(=O)N2C1", "activity, negative = inhibition": "8.55% [at 57.5 µM] (inactive)"},
      {"smiles": "Cc1ccc(C)c(-c2cc(C(=O)N3CCCC3c3nncn3C(C)C)[nH]n2)c1", "note": "(stereo not drawn)", "activity, negative = inhibition": "2.36% (inactive)"},
      {"smiles": "COc1cccc(-c2cccc(CCOc3cnc4c(ccn4CC(=O)O)c3)c2)c1", "activity, negative = inhibition": "-1.17% [at 57.5 µM] (inactive)"},
      {"smiles": "COc1ccc2c(c1)nc1n2[C@@H](CNC(=O)c2ccncc2)COC1", "activity, negative = inhibition": "0.0321% [at 57.5 µM] (inactive)"},
      {"smiles": "O=C(c1ccoc1)N1CCCn2cc(-c3ccccc3)nc21", "activity, negative = inhibition": "3.3% (inactive)"},
      {"smiles": "Cc1c(CN2C[C@@H](COc3ccccc3)[C@H](C(N)=O)C2)cnn1C", "activity, negative = inhibition": "2.24% (inactive)"},
      {"smiles": "c1cncc(-c2cnc([C@@H]3COCCN3Cc3ncc[nH]3)[nH]2)c1", "activity, negative = inhibition": "-25.1% [at 57.5 µM] (inactive)"},
      {"smiles": "CCn1cnnc1CC1CCN(C(=O)NC)C1", "note": "(stereo not drawn)", "activity, negative = inhibition": "9.39% (inactive)"},
      {"smiles": "O=C1CO[C@H]2CN(c3nccc(C(F)(F)F)n3)C[C@H]2N1Cc1ccc(F)cc1", "activity, negative = inhibition": "1.03% [at 57.5 µM] (inactive)"},
      {"smiles": "CN1CCCC1c1nc(C2CN(C(=O)c3ccsc3)C2)no1", "note": "(stereo not drawn)", "activity, negative = inhibition": "-1.68% (inactive)"},
      {"smiles": "O=c1ncn(Cc2ccccc2)c2ccc(-c3ccc(O)c(F)c3)nc12", "activity, negative = inhibition": "4.77% [at 57.5 µM] (inactive)"},
      {"smiles": "NC(=O)CCNC(=O)C1=C[C@@H](NC(=O)c2cccs2)[C@@H](O)[C@H](O)C1", "activity, negative = inhibition": "10.8% [at 57.5 µM] (inactive)"},
      {"smiles": "CN1C(=O)CC(C(=O)O)C12CCN(C(=O)CCc1cccnc1)CC2", "note": "(stereo not drawn)", "activity, negative = inhibition": "8.54% (inactive)"},
      {"smiles": "CCN(CC)C(=O)C[C@@H]1c2nc(NC(=O)N3CCOCC3)sc2C[C@@H]2[C@](C)(CO)[C@H](O)CC[C@]21C", "activity, negative = inhibition": "7.87% (inactive)"},
      {"smiles": "Cc1cncc(C(=O)N2CC[C@@H](c3ccc4ccccc4c3)[C@H](O)C2)c1", "activity, negative = inhibition": "-1.9% (inactive)"},
      {"smiles": "Oc1ccccc1CN1CCOC[C@H]1c1ncc(-c2cccc(Cl)c2)[nH]1", "activity, negative = inhibition": "-3.86% [at 57.5 µM] (inactive)"},
      {"smiles": "O=C(N[C@@H]1CCN(Cc2cccc3nonc23)C[C@H]1O)c1cccnc1", "activity, negative = inhibition": "-1.15% (inactive)"},
      {"smiles": "COc1cc(CNC(=O)CCC2CCN(S(=O)(=O)c3ccccc3)CC2)cc(OC)c1", "activity, negative = inhibition": "-10.9% (inactive)"},
      {"smiles": "COC(=O)c1ccc2nc(C[C@@H]3C[C@@H](C(C)C)[C@H](CN(C)C)C=C3C)[nH]c2c1", "activity, negative = inhibition": "-8.3% [at 57.5 µM] (inactive)"},
      {"smiles": "CC1(C(=O)NCCc2ccccn2)CCc2cnc(NCc3ccccc3)nc21", "note": "(stereo not drawn)", "activity, negative = inhibition": "-0.0818% [at 57.5 µM] (inactive)"},
      {"smiles": "CCO[C@H]1C[C@@H](O)C12CCN(C(=O)c1cc(S(N)(=O)=O)ccc1F)CC2", "activity, negative = inhibition": "1.64% (inactive)"},
      {"smiles": "COCc1cc(C[C@@H]2CC[C@H](O)[C@@H](CNS(=O)(=O)c3ccccc3)O2)no1", "activity, negative = inhibition": "-0.232% [at 57.5 µM] (inactive)"},
      {"smiles": "Cc1nnc(-c2cc(N3CCN(c4ccccn4)CC3)ccn2)n1C1CCCCC1", "activity, negative = inhibition": "-1.57% [at 57.5 µM] (inactive)"},
      {"smiles": "CCOC(=O)C[C@@H]1C[C@@H](C(C)C)[C@H](CNC(=O)c2ccc(C#N)cc2)C=C1C", "activity, negative = inhibition": "0.154% [at 57.5 µM] (inactive)"},
      {"smiles": "Cn1ccc2c(C(=O)NCCc3cnc[nH]3)nc(-c3cccnc3)cc21", "activity, negative = inhibition": "0.339% [at 57.5 µM] (inactive)"},
      {"smiles": "O=C(O)[C@]12CCCN[C@@H]1CCN(Cc1cnc(-c3ccccn3)nc1)C2", "activity, negative = inhibition": "3.6% (inactive)"},
      {"smiles": "CCC1=C(C(=O)OC)C(c2ccccc2OC)N2C(CC(=O)N3CC(C)OC(C)C3)=CSC2=N1", "note": "(stereo not drawn)", "activity, negative = inhibition": "-17.2% (inactive)"}
    ]}
  ]
}
